Experimental data taken from PubChem BioAssay (EPA / NIEHS).
Activity calls are given as the source filed them. The calls were made as follows: active = hit-call score of the fitted dose curve at least 0.9, where 1 is the maximum; inactive = score below 0.9.

Assay: ATG_M_06_CIS: Attagene CIS-FACTORIAL HepG2 Assay for M06 Transcription Factor (Internal Marker) (AID 2282950)
Conditions: HepG2 Attagene CIS-FACTORIAL M06 internal marker reporter; actives raise or lower the signal
Method: ATG_CIS is a cell-based, multiplexed-readout assay that uses HepG2, a human liver cell line, with measurements taken at 24 hours after chemical dosing in a 24-well plate.ATG_M_06_CIS is one of 52 assay component(s) measured or calculated from the ATG_CIS assay. It is designed to make measurements of mRNA induction, a form of inducible reporter, as detected with fluorescence intensity signals by Reverse transcription polymerase chain reaction (RT-PCR) and Capillary electrophoresis technology.Data from the assay component ATG_M_06_CIS was analyzed into 1 assay endpoint. This assay endpoint, ATG_M_06_CIS, was analyzed with bidirectional fitting relative to DMSO as the negative control and baseline of activity. Using a type of inducible reporter, measures of mRNA for gain or loss-of-signal activity can be used to understand the background control at the transcription factor-level as they relate to the gene . Furthermore, this assay endpoint can be referred to as a secondary readout, because this assay has produced multiple assay endpoints where this one serves a background control function. To generalize the intended target to other relatable targets, this assay endpoint is annotated to the background measurement intended target family, where the subfamily is internal marker.
Human liver HepG2 cells are transiently transfected with multiple reporter transcription units (MRTUs) in 6-well plates using FuGene 6 reagent (Roche; 3 ml FuGene/1 mg DNA). The MRTU constructs are regulated by a cis-regulating element (promoter). […] A major difference between the CIS and TRANS system is that in CIS activities of endogenous TFs are measured, whereas the TRANS assay evaluates changes in activities of exogenous, chimeric NR-Gal4 proteins. […] At the end of 24 hour incubation, total RNA was isolated using TriZol reagent (Invitrogen). The isolated RNA is then reverse-transcribed using oligo(dT) primer and Mo-MLV reverse transcriptase (Invitrogen) with DNAse I (Ambion) treatment for 30 min. The one-tenth of the produced cDNA was amplified by PCR using Taq DNA polymerase (Invitrogen) and two reporter sequence-specific primers. The PCR products were fluorescently labeled by primer extension with 6-arboxyfluorescein (6-FAM) 5'-labeled reporter sequence-specific primer (2 min at 95 C, 20 s at 68 C and 10 min at 72 C) and these products were digested with 5U of HpaI (New England Biolabs) for 2h at 37 C. The fragments were purified using Qiaquick PCR columns (Qiagen), analyzed on an ABI 3130xL genetic analyzer (Applied Biosystems) with peak positions identified by using a set of X-rhodamine (ROX)-labeled MapMarker1000 molecular weight standards (BioVentures). The raw capillary electrophoresis data was processed using Attagraph software (Attagene).

Structure (SMILES)	outcome
CCCN(CCOc1c(Cl)cc(Cl)cc1Cl)C(=O)n1ccnc1	inactive
Oc1ccc(Cl)cc1Cc1ccccc1	inactive
C[C@H]1[C@H](c2ccc(Cl)cc2)SC(=O)N1C(=O)NC1CCCCC1	inactive
Clc1ccccc1-c1nnc(-c2ccccc2Cl)nn1	inactive
CNC(=O)/C=C(\C)OP(=O)(OC)OC	inactive
CCS(=O)(=O)c1cccnc1S(=O)(=O)NC(=O)Nc1nc(OC)cc(OC)n1	inactive
CCCN(CCC)c1c([N+](=O)[O-])cc(C(F)(F)F)cc1[N+](=O)[O-]	inactive
CCC(C)(NC(=O)c1cc(Cl)c(C)c(Cl)c1)C(=O)CCl (stereo not given)	inactive
CC(C)OC(=O)Nc1cccc(Cl)c1	inactive
CCC(C)Nc1c([N+](=O)[O-])cc(C(C)(C)C)cc1[N+](=O)[O-] (stereo not given)	inactive
COC(=O)c1ccccc1S(=O)(=O)NC(=O)Nc1nc(C)nc(OC)n1	inactive
N#Cc1c(Cl)c(Cl)c(Cl)c(C#N)c1Cl	inactive
[2H]C1([2H])[n+]2ccccc2-c2cccc[n+]2C1([2H])[2H]	inactive
Cc1[nH]c(=O)n(C(C)(C)C)c(=O)c1Cl	inactive
O=S(=O)(O)C(F)(F)C(F)(F)C(F)(F)C(F)(F)C(F)(F)C(F)(F)C(F)(F)C(F)(F)F	inactive
CC1(C)C(C=C(Cl)Cl)C1C(=O)OC(C#N)c1ccc(F)c(Oc2ccccc2)c1 (stereo not given)	inactive
COC(=O)c1ccccc1S(=O)(=O)NC(=O)N(C)c1nc(C)nc(OC)n1	inactive
CNC(=O)CSP(=S)(OC)OC	inactive
COP(=O)(OC)OC=C(Cl)Cl	inactive
OCCOc1ccccc1	inactive

Structure (SMILES)	outcome
ClC1C(Cl)C(Cl)C(Cl)C(Cl)C1Cl (stereo not given)	inactive
CN1CSC(=S)N(C)C1	inactive
O=S1OCC2C(CO1)C1(Cl)C(Cl)=C(Cl)C2(Cl)C1(Cl)Cl (stereo not given)	inactive
O=C1c2ccccc2C(=O)N1SC(Cl)(Cl)Cl	inactive
CC(C)(C)C(O)C(Oc1ccc(Cl)cc1)n1cncn1 (stereo not given)	inactive
CCC(C)(C)C(=O)OC1=C(c2ccc(Cl)cc2Cl)C(=O)OC12CCCCC2	inactive
CCN(CC)C(=O)SCc1ccc(Cl)cc1	inactive
O=C(O)C(F)(F)C(F)(F)C(F)(F)C(F)(F)C(F)(F)C(F)(F)C(F)(F)F	inactive
COc1nn(CSP(=S)(OC)OC)c(=O)s1	inactive
Cc1cc(C)nc(NC(=O)NS(=O)(=O)c2ccccc2C(=O)OC2COC2)n1	inactive
O=C(O)COc1ccc(Cl)cc1Cl	inactive
COC(=O)c1ccccc1CS(=O)(=O)NC(=O)Nc1nc(OC)cc(OC)n1	inactive
O=[N+]([O-])c1c(Cl)c(Cl)c(Cl)c(Cl)c1Cl	inactive
CNC(=O)Oc1ccccc1OC(C)C	inactive
COc1cc(OC)nc(NC(=O)NS(=O)(=O)c2cc(NC=O)ccc2C(=O)N(C)C)n1	inactive
COP(=S)(OC)Oc1ccc([N+](=O)[O-])cc1	inactive
O=C(NC(=O)c1c(F)cccc1F)Nc1ccc(OC(F)(F)C(F)OC(F)(F)F)c(Cl)c1 (stereo not given)	inactive
O=[N+]([O-])/N=C1\NCCN1Cc1ccc(Cl)nc1	inactive
N#CN	inactive
C#CCN1C(=O)COc2cc(F)c(N3C(=O)C4=C(CCCC4)C3=O)cc21	inactive
